The record followed here is PubChem BioAssay (Tox21).

Where “and” joins values, the source holds several entries; their conditions need not be identical. Equal entries are not always repeated. Inconclusive results are not listed. Calls of active or inactive are those of the source. The call rests on the fitted dose curve; in most records, active means well fitted curve in the direction sought with a large enough effect in the repeat runs; inconclusive means weak or mixed curves; inactive means no such curve, though single readings can be large; an effect the other way counts as inactive or inconclusive.
On the % scale 0 is the no-effect control and ±100 the full control effect; potency means the concentration at half of the fitted maximal effect.

A short description of one assay: qHTS assay to identify small molecule antagonists of the thyroid receptor (TR) signaling pathway - cell viability counter screen (AID 743064). Further: nearly all actives have a fitted effect of over 50% in size. The following applies: GH3.TRE-Luc viability, CellTiter-Fluor, 24 h; series mostly up to 70.3 µM; activity change, negative = cytotoxic: at the top concentration. A digest of the protocol: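 Same-well viability check: GH3.TRE-Luc cells stimulated with 1 nM T3 alongside test compound for 23.5 h, followed by CellTiter-Fluor fluorescence.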
A general note: In qHTS, concentration-response curves come from the screen itself.
`CCCCCCCCCCOCC(O)CN` (configuration not stated): the Potency is 5.96 µM (active).

Regarding `O=C1NC2CCCCN2C12CCN(CCCN1c3ccccc3CCc3ccc(Cl)cc31)CC2` (configuration not stated), the Potency was 6.68 µM (active).

As to `CCN(CC)CCNc1ccc(CO)c2sc3ccccc3c(=O)c12`, the Potency is 4.73 µM (active).

With `CCOC(=O)C1=C(C)NC(C)=C(C(=O)OCC)C1c1ccccc1/C=C/C(=O)OC(C)(C)C`, the Potency was 13.3 µM (active).

Take `Cc1nc(Nc2ncc(C(=O)Nc3c(C)cccc3Cl)s2)cc(N2CCN(CCO)CC2)n1`: the Potency was 18.8 µM (active).

For the molecule `C=C[C@](C)(O)CC[C@@H]1[C@@]2(C)CCCC(C)(C)[C@@H]2CC[C@@]1(C)O`, the Potency was 43.3 µM (active).

As for `CC(C)(c1cc(Br)c(O)c(Br)c1)c1cc(Br)c(O)c(Br)c1`, the Potency was 27.2 µM (active).

Turning to `CN1CCN(C2Cc3ccccc3Sc3ccc(Cl)cc32)CC1` (configuration not stated), the Potency is 9.44 µM (active).

Consider `COc1cc(C=C2CCC/C(=C\c3ccc(O)c(OC)c3)C2=O)ccc1O`, for which the Potency was 7.5 µM (active).

As to `CCCCCCCC/C=C\CCCCCCCC(=O)NCc1ccc(O)c(OC)c1`, the Potency was 6.68 µM (active).

Take `CCCCOc1ccc(C(=O)CCN2CCCCC2)cc1`: the Potency is 5.07 µM (active).

For `CNC(=O)c1cc(Oc2ccc(NC(=O)Nc3ccc(Cl)c(C(F)(F)F)c3)cc2)ccn1`, the Potency was 9.44 µM (active).

On to `CC=O`, for which the Potency was 2.86 µM (active).

With `CC(C)(C)CC(C)(C)c1ccccc1O`, the Potency was 19.4 µM (active).

For `C=C(c1ccc(C(=O)O)cc1)c1cc2c(cc1C)C(C)(C)CCC2(C)C`, the Potency was 11.9 µM (active) and 13.7 µM (active).

For `O[C@@H](c1cc(C(F)(F)F)nc2c(C(F)(F)F)cccc12)[C@H]1CCCCN1`, the Potency was 5.96 µM (active).

`CCN(CC)CCCN(c1ccccc1)C1Cc2ccccc2C1`: the Potency is 2.98 µM (active).

Consider `COc1cccc(CCc2ccccc2OCC(CN(C)C)OC(=O)CCC(=O)O)c1` (configuration not stated), for which the Potency is 23.7 µM (active).

Take `NC(=O)C(=O)N/N=C/c1ccc([N+](=O)[O-])o1`: the Potency is 26.6 µM (active).

In the case of `COCC(=O)O[C@]1(CCN(C)CCCc2nc3ccccc3[nH]2)CCc2cc(F)ccc2[C@@H]1C(C)C`, the Potency was 1.5 µM (active).

Consider `CC(C)(C)c1cc(/C=C2\SC(=N)NC2=O)cc(C(C)(C)C)c1O`, for which the Potency was 21.7 µM (active).

For the molecule `O=C1NCCN1CCN1CCC(c2cn(-c3ccc(F)cc3)c3ccc(Cl)cc23)CC1`, the Potency was 6.68 µM (active).

`O=C1C=CC(=O)N1c1ccccc1`: the Potency was 4.86 µM (active).

In the case of `O=C(Nc1ccc(Cl)cc1)Nc1ccc(Cl)c(C(F)(F)F)c1`, the Potency was 6.68 µM (active).

Consider `CCN(CC)CCOc1ccc(C(O)(Cc2ccc(Cl)cc2)c2ccc(C)cc2)cc1` (configuration not stated), for which the Potency is 7.5 µM (active).

With `CCC(C)c1cc([N+](=O)[O-])cc([N+](=O)[O-])c1OC(=O)OC(C)C` (configuration not stated), the Potency was 48.6 µM (active).

For the molecule `c1cc(OCC2CO2)cc(OCC2CO2)c1` (configuration not stated), the Potency was 19.2 µM (active).

On to `CCCCCCC(C)Nc1ccc(Nc2ccccc2)cc1` (configuration not stated), for which the Potency was 61.1 µM (active).

Take `CCCOc1sc(C(=O)N2CCC(c3cc(CN)ccc3F)CC2)c(C)c1Br`: the Potency is 6.28 µM (active).

As for `Oc1ccc(-c2ccc(O)cc2)cc1`, the “activity change, negative = cytotoxic” value was 0% [at 95 µM] (inactive).

In the case of `CC(=O)OC(OC(C)=O)c1ccc([N+](=O)[O-])o1`, the Potency is 13.9 µM (active).

`CC(C(O)c1ccccc1)N(C)CCOC(c1ccccc1)c1ccccc1` (configuration not stated): the Potency is 11.9 µM (active).

`CSc1ccc2c(c1)N(CCC1CCCCN1C)c1ccccc1S2` (configuration not stated): the Potency is 7.5 µM (active) and 8.6 µM (active).

As to `COc1cc(C(=O)NS(=O)(=O)c2ccccc2C)ccc1Cc1cn(C)c2ccc(NC(=O)OC3CCCC3)cc12`, the Potency was 29.8 µM (active).

On to `C=C1C(C)(C)[C@@]2(Cl)C(Cl)[C@]1(Cl)C(Cl)(Cl)C2(Cl)Cl` (some centres not stated), for which the Potency was 26.8 µM (active).

With `Cc1cc2c(C(C)C)c(O)c(O)c(C=O)c2c(O)c1-c1c(C)cc2c(C(C)C)c(O)c(O)c(C=O)c2c1O`, the Potency was 9.44 µM (active).

The nature of a further assay: qHTS assay to identify small molecule antagonists of the thyroid receptor (TR) signaling pathway (AID 743065). Further: nearly all actives have a fitted effect of over 55% in size. Conditions: GH3.TRE-Luc, T3-stimulated luciferase inhibition, 23.5 h; series mostly up to 70.3 µM; activity, negative = inhibition: at the top concentration. The procedure, abridged: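 GH3.TRE-Luc rat pituitary cells (two TREs driving luciferase) were dosed with compound, then stimulated with 1 nM T3 (final) for 23.5 h at 37 C. ONE-Glo luminescence was the read-out, with CellTiter-Fluor fluorescence as the cytotoxicity counter-screen.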
`CCCCCCCCCCOCC(O)CN` (configuration not stated): the Potency is 9.44 µM (active).

Turning to `O=C1NC2CCCCN2C12CCN(CCCN1c3ccccc3CCc3ccc(Cl)cc31)CC2` (configuration not stated), the Potency is 8.41 µM (active).

As to `CCN(CC)CCNc1ccc(CO)c2sc3ccccc3c(=O)c12`, the Potency is 1.06 µM (active).

Turning to `CCOC(=O)C1=C(C)NC(C)=C(C(=O)OCC)C1c1ccccc1/C=C/C(=O)OC(C)(C)C`, the Potency is 10.6 µM (active).

Turning to `Cc1nc(Nc2ncc(C(=O)Nc3c(C)cccc3Cl)s2)cc(N2CCN(CCO)CC2)n1`, the Potency is 18.8 µM (active).

Regarding `C=C[C@](C)(O)CC[C@@H]1[C@@]2(C)CCCC(C)(C)[C@@H]2CC[C@@]1(C)O`, the Potency is 43.3 µM (active).

For `CC(C)(c1cc(Br)c(O)c(Br)c1)c1cc(Br)c(O)c(Br)c1`, the Potency was 27.2 µM (active) and 48.4 µM (active) and 51.6 µM (active).

Regarding `CN1CCN(C2Cc3ccccc3Sc3ccc(Cl)cc32)CC1` (configuration not stated), the Potency is 9.44 µM (active).

As to `COc1cc(C=C2CCC/C(=C\c3ccc(O)c(OC)c3)C2=O)ccc1O`, the Potency was 6.68 µM (active).

Regarding `CCCCCCCC/C=C\CCCCCCCC(=O)NCc1ccc(O)c(OC)c1`, the Potency was 6.68 µM (active).

For `CCCCOc1ccc(C(=O)CCN2CCCCC2)cc1`, the Potency was 3.59 µM (active).

As to `CNC(=O)c1cc(Oc2ccc(NC(=O)Nc3ccc(Cl)c(C(F)(F)F)c3)cc2)ccn1`, the Potency was 5.96 µM (active).

Consider `CC=O`, for which the Potency was 1.28 µM (active).

Take `CC(C)(C)CC(C)(C)c1ccccc1O`: the Potency was 21.8 µM (active).

For `C=C(c1ccc(C(=O)O)cc1)c1cc2c(cc1C)C(C)(C)CCC2(C)C`, the Potency is 9.44 µM (active) and 9.69 µM (active).

Turning to `O[C@@H](c1cc(C(F)(F)F)nc2c(C(F)(F)F)cccc12)[C@H]1CCCCN1`, the Potency is 5.96 µM (active).

For the molecule `CCN(CC)CCCN(c1ccccc1)C1Cc2ccccc2C1`, the Potency is 2.11 µM (active).

As for `COc1cccc(CCc2ccccc2OCC(CN(C)C)OC(=O)CCC(=O)O)c1` (configuration not stated), the Potency is 13.3 µM (active).

`NC(=O)C(=O)N/N=C/c1ccc([N+](=O)[O-])o1`: the Potency was 21.1 µM (active).

Take `COCC(=O)O[C@]1(CCN(C)CCCc2nc3ccccc3[nH]2)CCc2cc(F)ccc2[C@@H]1C(C)C`: the Potency is 1.88 µM (active).

As for `CC(C)(C)c1cc(/C=C2\SC(=N)NC2=O)cc(C(C)(C)C)c1O`, the Potency was 13.7 µM (active).

In the case of `O=C1NCCN1CCN1CCC(c2cn(-c3ccc(F)cc3)c3ccc(Cl)cc23)CC1`, the Potency was 5.96 µM (active).

For `O=C1C=CC(=O)N1c1ccccc1`, the Potency was 4.86 µM (active).

As for `O=C(Nc1ccc(Cl)cc1)Nc1ccc(Cl)c(C(F)(F)F)c1`, the Potency was 5.31 µM (active).

In the case of `CCN(CC)CCOc1ccc(C(O)(Cc2ccc(Cl)cc2)c2ccc(C)cc2)cc1` (configuration not stated), the Potency is 7.5 µM (active).

Consider `CCC(C)c1cc([N+](=O)[O-])cc([N+](=O)[O-])c1OC(=O)OC(C)C` (configuration not stated), for which the Potency was 21.7 µM (active).

On to `c1cc(OCC2CO2)cc(OCC2CO2)c1` (configuration not stated), for which the Potency was 7.63 µM (active).

In the case of `CCCCCCC(C)Nc1ccc(Nc2ccccc2)cc1` (configuration not stated), the Potency was 43.3 µM (active).

For `CCCOc1sc(C(=O)N2CCC(c3cc(CN)ccc3F)CC2)c(C)c1Br`, the Potency is 7.91 µM (active).

With `Oc1ccc(-c2ccc(O)cc2)cc1`, the “activity, negative = inhibition” value is 0% [at 95 µM] (inactive).

Turning to `CC(=O)OC(OC(C)=O)c1ccc([N+](=O)[O-])o1`, the Potency was 13.9 µM (active).

In the case of `CC(C(O)c1ccccc1)N(C)CCOC(c1ccccc1)c1ccccc1` (configuration not stated), the Potency is 16.8 µM (active).

With `CSc1ccc2c(c1)N(CCC1CCCCN1C)c1ccccc1S2` (configuration not stated), the Potency is 7.5 µM (active) and 9.65 µM (active).

In the case of `COc1cc(C(=O)NS(=O)(=O)c2ccccc2C)ccc1Cc1cn(C)c2ccc(NC(=O)OC3CCCC3)cc12`, the Potency was 26.6 µM (active).

In the case of `C=C1C(C)(C)[C@@]2(Cl)C(Cl)[C@]1(Cl)C(Cl)(Cl)C2(Cl)Cl` (some centres not stated), the Potency was 23.9 µM (active).

For the molecule `Cc1cc2c(C(C)C)c(O)c(O)c(C=O)c2c(O)c1-c1c(C)cc2c(C(C)C)c(O)c(O)c(C=O)c2c1O`, the Potency is 9.44 µM (active).
